Shown are actives, neighbours in structure and some others; about 18% of the full set was active somewhere.
TDP1 block – inhibitors of human tyrosyl-DNA phosphodiesterase TDP1; Q9NUW8; recombinant TDP1, AlphaScreen DNA substrate cleavage; Potency, µM (titrated, usually from 130 µM), inactives show top-dose activity change, negative = inhibition, most hits filed as inhibitors; hit rate 0.28% among 350,000; AID 485290; also: nearly all actives have a fitted effect of over 40% in size
Target sequence (Q9NUW8 whole entry, looked up): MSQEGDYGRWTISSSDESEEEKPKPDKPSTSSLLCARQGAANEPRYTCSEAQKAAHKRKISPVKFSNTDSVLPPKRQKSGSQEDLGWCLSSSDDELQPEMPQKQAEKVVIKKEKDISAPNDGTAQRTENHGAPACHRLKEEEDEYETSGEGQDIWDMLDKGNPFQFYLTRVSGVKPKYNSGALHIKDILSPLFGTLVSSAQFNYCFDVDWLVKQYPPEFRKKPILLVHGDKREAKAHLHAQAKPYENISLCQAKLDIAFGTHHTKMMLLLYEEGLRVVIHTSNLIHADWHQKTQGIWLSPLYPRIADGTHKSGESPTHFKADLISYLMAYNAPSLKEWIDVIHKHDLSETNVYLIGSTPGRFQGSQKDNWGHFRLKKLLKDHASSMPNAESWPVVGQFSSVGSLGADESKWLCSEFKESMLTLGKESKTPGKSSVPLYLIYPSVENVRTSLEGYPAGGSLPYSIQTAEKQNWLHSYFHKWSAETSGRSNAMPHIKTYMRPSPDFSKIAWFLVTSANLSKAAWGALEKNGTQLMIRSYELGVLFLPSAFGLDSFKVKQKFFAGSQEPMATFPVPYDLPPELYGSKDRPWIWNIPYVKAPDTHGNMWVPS
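AlphaScreen read-out: signal falls as enzyme removes the 3' tyrosine-FITC from a 5'-biotinylated DNA oligo (15 nM, 5 min, RT). Enzyme was E. coli-made recombinant Tdp1 at 1 nM, exposed to compound for 15 min beforehand; beads 10 ug/ml, 10 min.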
VDR inhibitor – vitamin D3 receptor (human) inhibition; AID 504847; P11473; hit rate 0.93% among 400,000; VDR-SRC2-3 peptide fluorescence polarization, 2 h; Potency, µM, inactives show max response, negative = inhibition, usual class: inhibitors
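Measured by FP: displacement of SRC2-3 coactivator peptide from VDR by library compounds, following a two-hour ambient incubation.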
TDP1 cell noCPT – qHTS for Inhibitors of human tyrosyl-DNA phosphodiesterase 1 (TDP1): qHTS in cells in absence of CPT; hit rate 15% among 420,000; Potency, µM (series often up to 46.2 µM), inactives show at the highest dose activity change, negative = growth inhibition, usual class: inhibitors; AID 686978, 2013; DT40 Tdp1-/- hTDP1 cells, no CPT, ATP luminescence, 48 h; also: nearly all actives have a fitted effect of over 55% in size
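Readout: luminescence from CellTiter-Glo after 30 min in the dark at RT. Cells: DT40 Tdp1-/- with stable hTDP1, 400/well. Exposure: compounds alone, ≥48 hr, 37 °C.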
PLK1 PBD inh – blocks phosphopeptide binding to human PLK1 polo-box domain; Potency, µM, for inactives: max response, negative = inhibition, usual class: inhibitors; AID 720504; hit rate 2.8% among 360,000; P53350; Plk1 PBD binding of FITC phosphopeptide, fluorescence polarization; also: series mostly up to about 57 µM; nearly all actives have a fitted effect of over 65% in size
GCN5L2 inh – GCN5L2 (KAT2A) acetyltransferase inhibition. AID 504327. GCN5L2 HAT assay, ThioGlo1 CoA-SH fluorescence. Q92830. hit rate 0.21% among 390,000. Potency, µM (highest dose often 58.9 µM), without a hit: at the top dose activity change, negative = inhibition, most hits filed as inhibitors
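GCN5L2 (20 nM) in 50mM HEPES pH 7.5, 0.1mM EDTA, 0.01% Tween-20 preincubated 15 min with compounds at room temperature. Reaction started with H3(1-25) 75uM, acetyl-CoA 70uM, ThioGlo1 50uM; CoA-thiol fluorescence (Ex340/Em540) read at 0 and 20 min.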
DT40 TDP1 CPT – DT40-hTDP1 cell growth loss with CPT; hit rate 12% among 420,000; AID 686979; chicken DT40 Tdp1-/-;hTDP1 cells + 20 nM CPT, ATP luminescence, 48 h; Potency, µM (series often up to 46.2 µM), for the others: at the top dose activity change, negative = growth inhibition, most hits filed as inhibitors; also: nearly all actives have a fitted effect of over 55% in size
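Chicken DT40 Tdp1-/- cells stably complemented with human TDP1 were seeded at 400 cells/well in medium containing 20 nM camptothecin, exposed to pin-transferred compounds, and grown at 37 °C for at least 48 hr. Viability was read as ATP luminescence.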
* hit, by the source's call; ! = not active in a repeat; [ ] = dose if it differs, or a comment. Calls follow the shape of the dose curve; as a rule, active = well fitted curve in the direction sought with a large enough effect; inconclusive = small, poorly fitted or top-dose-only effect, or another doubt; inactive = no such curve, though single readings can be large; an effect the other way counts as inactive or inconclusive. % is scaled to controls: 0 for no effect and ±100 for the full control effect; potency is read from the fitted curve at half-maximal effect.

For O=C(Cc1cc(=O)[nH][nH]1)N/N=C/c1cccc2ccccc12 the results were TDP1 block 8%, VDR inhibitor 12%, TDP1 cell noCPT 3%, PLK1 PBD inh -14%, GCN5L2 inh -3% and DT40 TDP1 CPT inconclusive.
For COc1ccc2o/c(=N\O)c(C(=O)Nc3ccc(C)cc3)cc2c1 the results were TDP1 block 5%, VDR inhibitor -13%, TDP1 cell noCPT inconclusive, PLK1 PBD inh -17%, GCN5L2 inh 1% and DT40 TDP1 CPT 23µM*.
For O=C(NCC1=C(c2cccc3ccccc23)C[C@@H]2CC[C@H]1N2Cc1ccco1)c1ccc([N+](=O)[O-])cc1 the results were TDP1 cell noCPT 18µM*, PLK1 PBD inh -10% and DT40 TDP1 CPT 21µM*.
`O=C1OC(=O)C2C3CCC(O3)C12` (stereo not given) gave TDP1 block inconclusive, VDR inhibitor 1%, TDP1 cell noCPT -10%, GCN5L2 inh 5% and DT40 TDP1 CPT 11%.
Screening CC(C)c1ccc(C(c2c(O)c3ccccc3oc2=O)c2c(O)c3ccccc3oc2=O)cc1 returned TDP1 cell noCPT inconclusive, PLK1 PBD inh 21µM* and DT40 TDP1 CPT -25%.
For CC(C)N(Cc1nccn1C)C(=O)CCc1nnc(CCCc2ccccc2)o1 the results were TDP1 block 3%, VDR inhibitor -11%, TDP1 cell noCPT inconclusive, PLK1 PBD inh -10%, GCN5L2 inh 20% and DT40 TDP1 CPT -1%.
`COC(=O)C1=C(c2ccc3ccccc3c2)C[C@@H]2CC[C@H]1N2C(=O)N1CCOCC1` gave TDP1 block 2%, VDR inhibitor -16%, TDP1 cell noCPT 5.8µM*, PLK1 PBD inh -16%, GCN5L2 inh -7% and DT40 TDP1 CPT inconclusive.
COc1cc2c(cc1O)C[C@H]1c3c(cc(OC)c(O)c3-2)CCN1C was read as TDP1 block -11%, TDP1 cell noCPT inconclusive and DT40 TDP1 CPT inconclusive.
O=C(COc1ccccc1F)N1CCN(Cc2cc(=O)n3nc(-c4ccccc4Cl)sc3n2)CC1 was read as TDP1 block 3%, VDR inhibitor 12%, TDP1 cell noCPT 15µM*, GCN5L2 inh -4% and DT40 TDP1 CPT inconclusive.
Screening Cn1c(O)c(/C=N/Nc2ccccc2)c(=O)n(C)c1=O returned TDP1 block 10%, VDR inhibitor -21%, TDP1 cell noCPT -7%, PLK1 PBD inh -16%, GCN5L2 inh -23% and DT40 TDP1 CPT 22%.
For CN1CCCN(C(=O)COc2ccccc2Br)CC1 the results were TDP1 block 1%, VDR inhibitor 0%, TDP1 cell noCPT 0%, PLK1 PBD inh -3%, GCN5L2 inh 1% and DT40 TDP1 CPT 5%.
For CCOc1ccc(Cl)cc1CNCCc1ccc(F)cc1 the results were TDP1 block 0%, VDR inhibitor 10%, TDP1 cell noCPT 16µM*, PLK1 PBD inh -1%, GCN5L2 inh -3% and DT40 TDP1 CPT 21µM*.
Screening CCOP(=O)(NC(C)C)Oc1ccc(SC)c(C)c1 (stereo not given) returned TDP1 block -5%, VDR inhibitor 38%, TDP1 cell noCPT 22µM*!, PLK1 PBD inh -5% and DT40 TDP1 CPT 22µM*.
For O=C(Nc1ccon1)c1cccn(Cc2cccc([N+](=O)[O-])c2)c1=O the results were TDP1 block 3%, VDR inhibitor -4%, TDP1 cell noCPT inconclusive, GCN5L2 inh -4% and DT40 TDP1 CPT inconclusive.
Screening CSc1ccccc1NC(=O)CN(C)CC(=O)c1[nH]c(C)c(C(C)=O)c1C returned TDP1 block 2%, VDR inhibitor -18%, TDP1 cell noCPT 15µM*, PLK1 PBD inh -30%, GCN5L2 inh -2% and DT40 TDP1 CPT 15µM*.
`O=C(O)c1ccc(-c2ccc3cc(C45CC6CC(CC(C6)C4)C5)c(O)cc3c2)cc1` gave TDP1 block 4%, VDR inhibitor 56µM* and GCN5L2 inh 16µM*.
`COc1ccc(CN2CC=C(c3ccc(F)cc3)CC2)cc1Br` gave VDR inhibitor -27%, TDP1 cell noCPT 29µM*, PLK1 PBD inh 0%, GCN5L2 inh -9% and DT40 TDP1 CPT inconclusive.
`F[Si-2](F)(F)(F)(F)F` gave TDP1 block 0%, VDR inhibitor -9%, TDP1 cell noCPT -26%, GCN5L2 inh inconclusive and DT40 TDP1 CPT -9%.
Screening COc1ccc(-n2nnnc2C(c2cc3ccccc3o2)N2CCC(n3c(=O)[nH]c4ccccc43)CC2)cc1 (stereo not given) returned TDP1 cell noCPT 23µM*, PLK1 PBD inh -8% and DT40 TDP1 CPT inconclusive.
Screening CN1CC(CO)=C[C@H]2c3cccc4[nH]cc(c34)C[C@H]21 returned TDP1 block 4%[56.1 µM], VDR inhibitor inconclusive, TDP1 cell noCPT -1%, GCN5L2 inh -10% and DT40 TDP1 CPT 9%.
Screening CC(C)C[C@H]1C(=O)N2CCC[C@H]2[C@]2(O)O[C@](NC(=O)[C@@H]3C=C4c5cccc6[nH]cc(c56)C[C@H]4N(C)C3)(C(C)C)C(=O)N12 returned VDR inhibitor 79µM*, TDP1 cell noCPT 16µM*, PLK1 PBD inh inconclusive, GCN5L2 inh -27% and DT40 TDP1 CPT 21µM*.
For COc1cc([N+](=O)[O-])cc([N+](=O)[O-])c1N the results were TDP1 cell noCPT -20% and DT40 TDP1 CPT -5%.
Screening CC(C)(OO)c1ccccc1 returned TDP1 block 6%.
Screening Cc1cc(C)n(-c2nc3nonc3nc2Nc2cccc(C)c2C)n1 returned TDP1 block 7%, VDR inhibitor -13%, TDP1 cell noCPT inconclusive, PLK1 PBD inh -1%, GCN5L2 inh -2% and DT40 TDP1 CPT inconclusive.
For COc1cc2c(ccc3c4cc(OC)c(OC)cc4c[n+](C)c23)cc1O the results were VDR inhibitor -5%, TDP1 cell noCPT 1.2µM*, PLK1 PBD inh -6% and DT40 TDP1 CPT 1.3µM*.
